Screens deposited in PubChem BioAssay by National Center for Advancing Translational Sciences (NCATS).
A selection: hits, their analogues and other compounds. The true share with any hit is near 17%.
TDP1 inh – inhibitors of human tyrosyl-DNA phosphodiesterase TDP1. Q9NUW8. recombinant TDP1, AlphaScreen DNA substrate cleavage. Potency, µM (top dose mostly 130 µM), without a hit: at the top dose activity change, negative = inhibition, usual class: inhibitors. 0.28% of 350,000 active; note: % is set by controls: 0 for no effect and ±100 for the full control effect; nearly all actives have a fitted effect of over 40% in size
Target sequence (Q9NUW8 whole entry, looked up): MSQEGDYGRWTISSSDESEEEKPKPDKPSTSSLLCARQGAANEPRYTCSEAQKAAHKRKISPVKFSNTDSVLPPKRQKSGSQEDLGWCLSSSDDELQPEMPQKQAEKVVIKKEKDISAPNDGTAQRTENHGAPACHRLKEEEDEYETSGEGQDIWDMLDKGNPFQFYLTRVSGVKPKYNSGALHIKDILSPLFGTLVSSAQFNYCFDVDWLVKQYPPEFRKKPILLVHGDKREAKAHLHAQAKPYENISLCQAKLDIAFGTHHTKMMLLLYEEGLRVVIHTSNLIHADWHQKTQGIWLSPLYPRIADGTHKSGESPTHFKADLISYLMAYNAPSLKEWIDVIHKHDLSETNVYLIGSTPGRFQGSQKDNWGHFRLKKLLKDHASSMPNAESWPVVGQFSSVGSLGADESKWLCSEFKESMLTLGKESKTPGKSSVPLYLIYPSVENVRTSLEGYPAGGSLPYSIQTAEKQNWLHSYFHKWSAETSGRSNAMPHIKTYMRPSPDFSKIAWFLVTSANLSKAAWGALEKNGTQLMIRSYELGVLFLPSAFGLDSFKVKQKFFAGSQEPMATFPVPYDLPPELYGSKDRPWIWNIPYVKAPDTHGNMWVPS
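Compounds were preincubated with Tdp1 (1 nM final) for 15 min at room temperature before substrate (15 nM final) started a 5 min reaction; beads (10 ug/ml final) were then added for 10 min before AlphaScreen detection.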
TDP1 cell CPT – growth inhibition of DT40 Tdp1-/-;hTDP1 cells with camptothecin (screen for TDP1 inhibitors) | chicken DT40 Tdp1-/-;hTDP1 cells + 20 nM CPT, ATP luminescence, 48 h | Potency, µM (titrated, usually from 46.2 µM), without a hit: top-dose activity change, negative = growth inhibition, actives largely listed as inhibitors | 12% of 420,000 active; note: % is set by controls: 0 for no effect and ±100 for the full control effect; nearly all actives have a fitted effect of over 55% in size
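Cell growth measured by CellTiter-Glo luminescence after a minimum 48 h, 37 C compound exposure with 20 nM CPT in Tdp1-knockout DT40 cells stably expressing hTDP1, seeded 400/well; qHTS titration format.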
ClpP mod – qHTS Assay for Activators of ClpP. ATP-dependent Clp protease proteolytic subunit (Bacillus subtilis (strain 168)), P80244. purified B. subtilis ClpP, FRET peptide cleavage, 20 min. Potency, µM (titrated, usually from 57.5 µM), for the others: at the top dose activity change, negative = active. 1.9% of 340,000 active; active = well fitted falling curve with a large enough effect; inconclusive = small, poorly fitted or top-dose-only effect; inactive = no such curve, though single readings can be large or run the other way; note: the source files actives as falling curves though it sought activators and does not explain the sign; nearly all actives have a fitted effect of over 65% in size
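FRET quenching reversal measured ClpP activation: 10 microg/mL B. subtilis ClpP at pH 8 with the FRET-FV decapeptide, read at 430 nm after 320 nm excitation. The 20-min minus 0-min signal was scaled between DMSO/no-enzyme wells and ADEP (5.8 microM final).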
TDP1 cell noCPT – qHTS for Inhibitors of human tyrosyl-DNA phosphodiesterase 1 (TDP1): qHTS in cells in absence of CPT; DT40 Tdp1-/- hTDP1 cells, no CPT, ATP luminescence, 48 h; Potency, µM (titrated, usually from 46.2 µM), without a hit: at the top dose activity change, negative = growth inhibition, most hits filed as inhibitors; 15% of 420,000 active; AID 686978, 2013; note: % is set by controls: 0 for no effect and ±100 for the full control effect; nearly all actives have a fitted effect of over 55% in size
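Camptothecin absent (DMSO only). Human TDP1-complemented DT40 knockout cells, 400 cells/well, 37 °C for minimum 48 hr; ATP measured via CellTiter-Glo, 30 min dark incubation, luminescence.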
Active calls of the source: *; ? = inconclusive; . = not tested or not shown; [ ] = remark or other dose. Unless noted, calls come from the whole dose curve; as a rule, active = well fitted curve in the direction sought with a large enough effect; inconclusive = small, poorly fitted or top-dose-only effect, or another doubt; inactive = no such curve, though single readings can be large; an effect the other way counts as inactive or inconclusive. Potency is the fitted concentration of half-maximal effect.

SMILES | TDP1 inh | TDP1 cell CPT | ClpP mod | TDP1 cell noCPT
CCN(c1ccccc1)S(=O)(=O)c1cc(C(=O)Nc2ccc(F)c(F)c2)ccc1F | -6% | 23µM* | -3% | ?
O=C(COC(=O)C1CCC(=O)N1)Nc1cccc([N+](=O)[O-])c1 (stereo unspecified) | 0% | -9% | -2% | -16%
CN1CCc2c(sc(NC(=O)c3cc(Cl)sc3Cl)c2C(N)=O)C1 | . | ? | 1% | 21µM*
COc1ccc(NS(=O)(=O)c2cc(NC(=O)/C=C/c3cccs3)ccc2N2CCOCC2)cc1 | 5% | ? | 28µM* | ?
Cc1ccc(S(=O)(=O)N(C)c2c(C)ccc(S(=O)(=O)N3CCN(C)CC3)c2C)cc1 | 3% | -9% | 2% | ?
COc1cccc(CNC(=O)c2ccc(NC(=O)N3CCCCc4ccccc43)cc2)c1 | 2% | ? | 0% | 21µM*
OCc1ccccc1O | 11%[56.1 µM] | 13% | . | -5%
Nc1nc(Cl)nc2c1ncn2[C@@H]1O[C@H](CO)[C@@H](O)[C@@H]1F | . | 0.0021µM* | . | 0.0021µM*
C(=N\Nc1ccccn1)/c1ccc(N2CCOCC2)cc1 | -9% | 23µM* | ? | 16µM*
COc1ccc(OC)c(NC(=O)c2cc3c(=O)n4cccc(C)c4nc3n2C)c1 | -1% | 10µM* | -3% | 9.2µM*
O=C(Cc1c(F)cccc1Cl)N1CCN(S(=O)(=O)c2cccc(F)c2)CC1 | -3% | 8% | 1% | 10%
O[C@H]1C[C@H](c2ccc(Cl)cc2)N(CC2CCCCC2)C[C@@H]1n1cc(-c2ccc(F)cc2)nn1 | . | ? | -3% | ?
Cc1ccc(C2=NCCn3c2c2ccc(C(F)(F)F)cc2[n+]3[O-])cc1 | 4% | -10% | 1% | -19%
CCOC(=O)C(C(=O)OCC)C1N=C(N)N=C2Oc3ccccc3N21 (stereo unspecified) | 10% | -11% | 25µM* | -15%
O=C1C=C(c2ccc(F)nc2)C[C@@H](c2ccc3c(c2)OCO3)C1 | 1% | -29% | 1% | ?
Cc1ccc(C)c(S(=O)(=O)N2CCN(C(=O)c3cccnc3)CC2)c1 | 2% | -5% | 1% | 2%
Cn1c(=O)c2c(nc(N3CCc4ccccc4C3)n2Cc2ccccc2F)n(C)c1=O | 2% | 13µM* | -3% | 16µM*
CC1(c2nnnn2-c2ccc3c(c2)OCCO3)CCC(=O)N1CC1CCCCC1 (stereo unspecified) | . | -16% | -2% | ?
CCCOc1ccc(-c2nn(-c3ccccc3)cc2C2NC(=O)NC(C)=C2C(=O)OC)cc1 (stereo unspecified) | . | ? | -7% | 16µM*
O=C(Nc1ccncc1)c1cccc(S(=O)(=O)N2CCc3ccccc32)c1 | 0% | 5.8µM* | . | 6.5µM*
COc1cccc(CNc2nc(NCC3CC3)nc3ccsc23)c1OC | . | 9.2µM* | ? | 15µM*
O=S(=O)(Nc1ccc(C(O)(C(F)(F)F)C(F)(F)F)cc1)c1cccc2ccccc12 | . | 16µM* | -1% | 21µM*
Cn1c(NNC(=O)C(c2ccccc2)c2ccccc2)cc(=O)n(C)c1=O | 0% | 7% | . | -1%
Cc1ccc(NC(=O)CSc2nc(=O)n(CCN3CCOCC3)c3c2CCC3)cc1Cl | 3% | ? | -7% | ?
CN(Cc1ccccc1)C(=O)CN1CCN(S(=O)(=O)c2ccc(Cl)c(Cl)c2)CC1 | 2% | ? | 1% | 18µM*
SMILES | TDP1 inh | TDP1 cell CPT | ClpP mod | TDP1 cell noCPT
Cc1onc(-c2c(F)cccc2Cl)c1C(=O)Nc1ccccc1N1CCOCC1 | -1% | ? | -1% | 23µM*
COc1cccc(C(=O)NCc2ccc(-c3nc4ccccc4s3)cc2)c1 | 2% | 18µM* | ? | 18µM*
COc1ccc(NC(C)C(=O)Nc2cccc(S(=O)(=O)N3CCOCC3)c2)cc1OC (stereo unspecified) | 1% | 9.2µM* | 0% | 8.2µM*
CCOc1cc(/C=N/NC(=O)COc2ccc(Cl)cc2)ccc1OS(=O)(=O)c1ccccc1 | -3% | ? | -3% | 23µM*
CNC(=O)C1C(=S)NC(N)=C(C#N)C1c1ccccc1 (stereo unspecified) | 5% | 26µM* | -1% | 6.5µM*
COc1ccc([N+](=O)[O-])cc1/C=N/Nc1nc(N2CCCCC2)nc(N2CCCCC2)n1 | -1% | ? | . | ?
CNC(=O)Cn1cc(S(=O)(=O)Cc2ccccc2F)c2ccccc21 | 6% | -5% | 0% | ?
c1ccc2c(NCCc3c[nH]c4ccccc34)c3ccccc3nc2c1 | . | 2.6µM* | -5% | 2.9µM*
COc1ccccc1C(=O)N1CCC(c2noc(-c3ccc(S(=O)(=O)N4CCCC4)cc3)n2)CC1 | 2% | 23µM* | 0% | 16µM*
FC(F)(F)c1nnc2c(Sc3ccc(Cl)cc3)nc3ccccc3n12 | -1% | 2.6µM* | -4% | 1.8µM*
Cc1ccc(C)c(Nc2nc3c(S(=O)(=O)c4ccc(C(C)C)cc4)nnn3c3ccsc23)c1 | 3% | 15µM* | 35µM* | 21µM*
COc1ccc(/C=N/N(CCC(=O)NC(C)(C)C)C2=NS(=O)(=O)c3ccccc32)cc1 | . | 21µM* | 2% | 21µM*
Cc1cc2c(cc3c(SCC(=O)Nc4ccc(Cl)cc4F)nncn32)o1 | 5% | ? | 2% | -77%
CCOC(=O)C1=C(CS(=O)(=O)c2ccc(F)c(C)c2)NC(=O)NC1c1ccccc1OC (stereo unspecified) | 1% | 29µM* | -4% | ?
Cc1ccc(C)c(Cn2nnc3c(=O)[nH]c(C4CCN(S(=O)(=O)c5ccc(S(=O)(=O)N(C)C)cc5)CC4)nc32)c1 | 0% | 18µM* | . | ?
N=C(N)c1ccc(Cl)cc1 | 4% | 20% | . | -12%
CC(C)C(=O)COc1c2occc2cc2ccc(=O)oc12 | -4% | 6% | -2% | -19%
C[C@@H]1C[C@H]2[C@@H]3CCC4=CC(=O)C=C[C@]4(C)[C@@]3(Cl)[C@@H](O)C[C@]2(C)[C@@]1(OC(=O)c1ccco1)C(=O)CCl | . | 16µM* | 0% | 12µM*
O=C(Cc1cccc2ccccc12)N/N=C/c1ccc(O)c([N+](=O)[O-])c1 | 3% | 20% | . | -16%
CC(=O)N1CCc2c(sc(NC(=O)CSc3ccc(F)cc3)c2-c2nc3ccccc3s2)C1 | 3% | 12µM* | -16% | 9.2µM*
O=C(c1cccc(Cl)c1)N1CCN(c2ncnc3c2cnn3-c2ccccc2)CC1 | -5% | 20% | . | -4%
COc1ccc(NS(=O)(=O)c2cc(NC(=O)Cc3c(F)cccc3Cl)ccc2OC)cc1 | 1% | ? | 0% | ?
COC(=O)[C@@]1(Cc2ccc(F)cc2)[C@H]2c3cc(C(=O)N(C)C)n(Cc4cc(F)c(F)c(F)c4)c3C[C@H]2CN1C(=O)c1ccccc1 | 9% | . | . | .
Cc1cc(C)nc(NS(=O)(=O)c2ccc(NC(=O)c3ccc(S(=O)(=O)N4CCOCC4)cc3)cc2)n1 | 6% | -2% | 0% | -16%
